From the antibiotic and cytotoxicity screens of Wong et al. (2023)
Among all 39,000 compounds or so, about 1,500 (3.8%) were called active. This is one part of a sample in which actives are shown more often than they occur.

These compounds were tested on HSkMC (human skeletal muscle cells) (assay: cytotoxicity call (relative viability < 0.9)). Details: 10 µM.

| Structure (SMILES) | cytotoxicity call |
| --- | --- |
| C[C@@H]1CN([C@H](C)CO)C(=O)c2cc(NC(=O)Nc3ccc(F)cc3)ccc2O[C@H]1CN(C)Cc1ccc(Cl)c(Cl)c1 | inactive |
| CO[C@@H]1CN(C)C(=O)c2cc(NS(=O)(=O)c3cn(C)cn3)ccc2OC[C@@H](C)N(CCC(F)(F)F)C[C@H]1C | inactive |
| COc1ccc(S(=O)(=O)N(C)C[C@@H]2Oc3cc(C#CC4CC4)ccc3S(=O)(=O)N([C@@H](C)CO)C[C@@H]2C)cc1 | inactive |
| COc1ccc2c3c(n(c2c1)C)[C@H](CO)N(C[C@]13CCN(CC1)C(=O)c1cnccn1)C(=O)c1cnccn1 | inactive |
| Nc1ccccc1S(N)(=O)=O | inactive |
| C[C@@H]1CN([C@H](C)CO)C(=O)c2cccc(NC(=O)Nc3ccc(C(F)(F)F)cc3)c2O[C@H]1CN(C)Cc1ccc2c(c1)OCO2 | inactive |
| CO[C@H]1O[C@H](CO)[C@@H](OC(=O)Nc2ccc3c(c2)OCO3)[C@H](OC(=O)Nc2ccc3c(c2)OCO3)[C@@H]1OC(=O)Nc1ccc2c(c1)OCO2 | inactive |
| CC(C)N1CCOC[C@@]2(C1)CN(S(C)(=O)=O)CCO2 | inactive |
| C[C@@H]1CN([C@H](C)CO)C(=O)c2cc(NC(=O)Nc3ccc(C(F)(F)F)cc3)ccc2O[C@@H]1CN(C)Cc1ccncc1 | inactive |
| C[C@H](CO)N1C[C@H](C)[C@@H](CN(C)C(=O)NC2CCCCC2)Oc2ccc(NC(=O)CCN3CCOCC3)cc2C1=O | inactive |
| C[C@H](CO)N1C[C@H](C)[C@H](CN(C)Cc2ccc(Cl)c(Cl)c2)Oc2ccc(NS(=O)(=O)c3ccc(Cl)cc3)cc2C1=O | active |
| C[C@H]1CN([C@@H](C)CO)C(=O)c2cccc(NS(=O)(=O)c3cccs3)c2O[C@H]1CN(C)S(=O)(=O)c1cccs1 | inactive |
| COC1=C(OC)C(=O)C(CCCCCCCCCC[P+](c2ccccc2)(c2ccccc2)c2ccccc2)=C(C)C1=O | active |
| C[C@H]1CN([C@@H](C)CO)C(=O)c2cc(NC(=O)Cn3cnnn3)ccc2O[C@@H]1CN(C)C(=O)NC1CCCCC1 | inactive |
| CC(=O)N1C[C@@H](NC(=O)c2nccn2C)[C@@H]2OCCC[C@@H]21 | inactive |
| C[C@H](CO)N1C[C@H](C)[C@H](CN(C)Cc2ccc(C(F)(F)F)cc2)Oc2ccc(NC(=O)Nc3ccccc3)cc2C1=O | inactive |
| CC(C)NC(=O)N(C)C[C@@H]1Oc2ccc(NS(=O)(=O)c3cccs3)cc2C(=O)N([C@@H](C)CO)C[C@H]1C | inactive |
| Cc1ccc2c(=O)c3ccccc3n(CCCN)c2c1C | inactive |
| C[C@H]1CN([C@@H](C)CO)C(=O)Cc2cc(NS(=O)(=O)c3ccccc3)ccc2O[C@H]1CN(C)Cc1ccc(Cl)c(Cl)c1 | inactive |
| C[C@@H]1CN([C@H](C)CO)C(=O)Cc2cc(NC(=O)Nc3ccc(C(F)(F)F)cc3)ccc2O[C@H]1CN(C)Cc1ccccc1 | active |
| CN(C)CC#Cc1ccc([C@H]2[C@@H](CO)N3CCCCN(C(=O)CN(C)C)C[C@H]23)cc1 | inactive |

| Structure (SMILES) | cytotoxicity call |
| --- | --- |
| C[C@H]1CCCCO[C@H](CN(C)CC2CCCCC2)[C@@H](C)CN([C@@H](C)CO)C(=O)c2cc(NC(=O)Nc3ccccc3)ccc2O1 | inactive |
| C[C@H](CO)N1C[C@H](C)[C@H](CN(C)CC2CCCCC2)Oc2c(NC(=O)c3nc4ccccc4s3)cccc2C1=O | inactive |
| Cc1ccc(S(=O)(=O)N[C@@H](Cc2ccccc2)C(=O)NCCn2cc(CCC(=O)NO)nn2)cc1 | inactive |
| Cc1ccc(/C=N/N(C)C2=NCCN2)o1 | inactive |
| C[C@@H]1CCCCO[C@@H](CN(C)Cc2ccc(Cl)c(Cl)c2)[C@@H](C)CN([C@@H](C)CO)C(=O)c2cc(NC(=O)Nc3ccc(F)cc3)ccc2O1 | inactive |
| COc1cc(O)c2c(=O)cc(C)oc2c1CC=C(C)C | inactive |
| C[C@@H]1CCCCO[C@@H](CN(C)C(=O)Nc2ccc3c(c2)OCO3)[C@H](C)CN([C@H](C)CO)C(=O)c2cc(NC(=O)Cc3ccccc3)ccc2O1 | inactive |
| C[C@H](CO)N1C[C@H](C)[C@@H](CN(C)S(=O)(=O)c2ccc(Cl)cc2)Oc2ccc(NC(=O)Nc3ccc(C(F)(F)F)cc3)cc2CC1=O | inactive |
| COc1ccc(CCN(C)CCCOc2ccc(S(=O)(=O)c3c(C(C)C)c4ccccc4n3C)cc2)cc1OC | active |
| C[C@H]1CN([C@@H](C)CO)C(=O)Cc2cc(NC(=O)Nc3ccc(F)cc3)ccc2O[C@@H]1CN(C)Cc1ccc(-c2ccccc2)cc1 | inactive |
| O=C(C[C@@H]1CC[C@@H]2NC[C@@H](O)COC[C@H]2O1)NCCN1CCCC1 | inactive |
| C[C@@H]1CCCCO[C@@H](CN(C)Cc2ccc(C(F)(F)F)cc2)[C@H](C)CN([C@@H](C)CO)C(=O)c2cc(NC(=O)CCC(F)(F)F)ccc2O1 | inactive |
| C[C@@H]1O[C@H]2Oc3c(-c4ccc(O)cc4)oc4cc(O)c(c(O)c4c3=O)-c3cc(ccc3O)/C=C\C(=O)OC[C@H]3O[C@@H](O[C@H]([C@H]1O)[C@H]2O)[C@H](O)[C@@H](O)[C@@H]3O | inactive |
| C[C@H]1CN([C@@H](C)CO)C(=O)c2cc(NS(=O)(=O)c3ccc(Cl)cc3)ccc2O[C@@H]1CN(C)Cc1ccc(Cl)c(Cl)c1 | active |
| OCc1ccc2c(c1)OCCO2 | inactive |
| C[C@@H]1CCCCO[C@@H](CN(C)C(=O)C2CCCCC2)[C@H](C)CN([C@H](C)CO)C(=O)c2cc(NC(=O)Nc3ccc4c(c3)OCO4)ccc2O1 | inactive |
| CCS(=O)(=O)CCn1c([N+](=O)[O-])cnc1C | inactive |
| C[C@@H]1CN([C@@H](C)CO)C(=O)c2cc(C#CC3(O)CCCC3)cnc2O[C@@H]1CN(C)C(=O)C1CCOCC1 | inactive |
| CC(C)NC(=O)Nc1ccc2c(c1)CC(=O)N([C@H](C)CO)C[C@H](C)[C@H](CN(C)S(=O)(=O)c1ccc(Cl)cc1)O2 | inactive |
| Cc1cc(O)c(C(C)C)cc1Cl | inactive |
